# Results: the supplement of paper PMC8728848
# This is one part of a sample in which the strongest signals are shown more often than they occur.
# Columns and labels:
# Assay in all cases: glycan array binding signal (z-score within array); higher = stronger binding
# Settings in all cases: glycan notation: IUPAC condensed, linker removed
# [1] = molecular target: Fuc(a1-2)Gal(b1-3)GalNAc(b1-3)Gal(a1-4)Gal(b1-4)Glc
# How it was run: (§1)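 Columns mapping to the same glycan were averaged after glycan names were converted to IUPAC-condensed notation. The data come from 3228 arrays in the Consortium for Functional Glycomics database, limited to those with an available protein sequence. Binding is reported as a within-array Z-score averaged across arrays of one protein sequence and across linkers.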
# [2] = molecular target: Fuc(a1-2)Gal(b1-3)GlcNAc(b1-3)[Neu5Ac(a2-6)Gal(b1-4)GlcNAc(b1-6)]Gal(b1-4)Glc
# How it was run: as §1
# [3] = molecular target: Fuc(a1-2)Gal(b1-4)[Fuc(a1-3)]GlcNAc(b1-2)Man(a1-3)[Fuc(a1-2)Gal(b1-4)[Fuc(a1-3)]GlcNAc(b1-2)Man(a1-6)]Man(b1-4)GlcNAc(b1-4)GlcNAc
# How it was run: as §1
# [4] = molecular target: Fuc(a1-2)[Gal(a1-3)]Gal(b1-4)Glc
# How it was run: as §1
# [5] = molecular target: Fuc(a1-2)[GalNAc(a1-3)]Gal(b1-3)GalNAc(a1-3)[Fuc(a1-2)]Gal(b1-4)GlcNAc
# How it was run: as §1
# [6] = molecular target: Fuc(a1-2)[GalNAc(a1-3)]Gal(b1-3)GlcNAc
# How it was run: as §1
# [7] = molecular target: Fuc(a1-3)[Gal(b1-4)]Glc6S
# How it was run: as §1
# [8] = molecular target: Gal(b1-3)Gal(b1-4)GlcNAc(b1-2)Man(a1-3)[Gal(b1-3)Gal(b1-4)GlcNAc(b1-2)Man(a1-6)]Man(b1-4)GlcNAc(b1-4)GlcNAc
# How it was run: as §1
# [9] = molecular target: Gal(b1-3)[Fuc(a1-4)]GlcNAc
# How it was run: as §1
# [10] = molecular target: Gal(b1-3)[Neu5Ac(a2-6)]GalNAc
# How it was run: as §1
# Gal(b1-4)GlcNAc = molecular target: Gal(b1-4)GlcNAc
# How it was run: as §1
# [11] = molecular target: Gal(b1-4)GlcNAc(b1-2)Man(a1-3)Man(b1-4)GlcNAc(b1-4)GlcNAc
# How it was run: as §1
# [12] = molecular target: Gal(b1-4)GlcNAc(b1-2)Man(a1-3)[GlcNAc(b1-2)Man(a1-6)]Man(b1-4)GlcNAc(b1-4)GlcNAc
# How it was run: as §1
# [13] = molecular target: Gal(b1-4)GlcNAc(b1-2)[Gal(b1-4)GlcNAc(b1-4)]Man(a1-3)[GlcNAc(b1-4)][Gal(b1-4)GlcNAc(b1-2)Man(a1-6)]Man(b1-4)GlcNAc(b1-4)GlcNAc
# How it was run: as §1
# [14] = molecular target: Gal(b1-4)GlcNAc(b1-2)[Gal(b1-4)GlcNAc(b1-4)]Man(a1-3)[GlcNAc(b1-4)][Gal(b1-4)GlcNAc(b1-2)[Gal(b1-4)GlcNAc(b1-6)]Man(a1-6)]Man(b1-4)GlcNAc(b1-4)GlcNAc
# How it was run: as §1
# [15] = molecular target: Gal(b1-4)GlcNAc(b1-2)[Gal(b1-4)GlcNAc(b1-6)]Man(a1-6)[GlcNAc(b1-4)][Gal(b1-4)GlcNAc(b1-2)Man(a1-3)]Man(b1-4)GlcNAc(b1-4)GlcNAc
# How it was run: as §1
# [16] = molecular target: Gal(b1-4)GlcNAc(b1-3)GalNAc
# How it was run: as §1
# [17] = molecular target: Gal(b1-4)GlcNAc(b1-3)[Gal(b1-4)GlcNAc(b1-6)]Gal(b1-4)GlcNAc
# How it was run: as §1
# [18] = molecular target: Gal(b1-4)GlcNAc(b1-3)[Gal(b1-4)GlcNAc(b1-6)]GalNAc
# How it was run: as §1
# [19] = molecular target: GalNAc(a1-3)GalNAc(b1-3)Gal(a1-4)Gal(b1-4)Glc
# How it was run: as §1
# [20] = molecular target: GlcNAc(b1-2)Man(a1-3)[GlcNAc(b1-4)][GlcNAc(b1-2)Man(a1-6)]Man(b1-4)GlcNAc(b1-4)GlcNAc
# How it was run: as §1
# [21] = molecular target: GlcNAc(b1-3)[GlcNAc(b1-6)]GlcNAc(b1-4)GlcNAc
# How it was run: as §1
# [22] = molecular target: GlcNAc(b1-4)[GlcNAc(b1-6)]GalNAc
# How it was run: as §1
# [23] = molecular target: GlcNAc6S(b1-3)Gal(b1-4)GlcNAc
# How it was run: as §1
# [24] = molecular target: Man(a1-2)Man(a1-2)Man(a1-6)[Man(a1-3)]Man
# How it was run: as §1
# [25] = molecular target: Man(a1-2)Man(a1-3)[Man(a1-2)Man(a1-6)]Man
# How it was run: as §1
# [26] = molecular target: Man(a1-2)Man(a1-3)[Man(a1-2)Man(a1-6)]Man(a1-6)[Man(a1-2)Man(a1-2)Man(a1-3)]Man
# How it was run: as §1
# [27] = molecular target: Man(a1-2)Man(a1-3)[Man(a1-2)Man(a1-6)]Man(a1-6)[Man(a1-2)Man(a1-2)Man(a1-3)]Man(b1-4)GlcNAc(b1-4)GlcNAc
# How it was run: as §1
# [28] = molecular target: Man(a1-2)Man(a1-6)[Man(a1-3)]Man(a1-6)[Man(a1-2)Man(a1-2)Man(a1-3)]Man
# How it was run: as §1
# [29] = molecular target: Man(a1-2)Man(a1-6)[Man(a1-3)]Man(a1-6)[Man(a1-2)Man(a1-2)Man(a1-3)]Man(b1-4)GlcNAc(b1-4)GlcNAc
# How it was run: as §1
binder,measurement,setting,value
"ConA (Canavalia ensiformis), P02866 (protein) MAISKKSSLFLPIFTFITMFLMVVNKVSSSTHETNALHFMFNQFSKDQKDLILQGDATTGTDGNLELTRVSSNGSPQGSSVGRALFYAPVHIWESSAVVASFEATFTFLIKSPDSHPADGIAFFISNIDSSIPSGSTGRLLGLFPDANVIRNSTTIDFNAAYNADTIVAVELDTYPNTDIGDPSYPHIGIDIKSVRSKKTAKWNMQNGKVGTAHIIYNSVDKRLSAVVSYPNADSATVSYDVDLDNVLPEWVRVGLSASTGLYKETNTILSWSFTSKLKSNEIPDIATVV",glycan array binding signal (z-score),[1],-0.286
same,glycan array binding signal (z-score),[2],-0.189
same,glycan array binding signal (z-score),[3],-0.056
same,glycan array binding signal (z-score),[4],-0.278
same,glycan array binding signal (z-score),[5],-0.245
same,glycan array binding signal (z-score),[6],-0.279
same,glycan array binding signal (z-score),[7],-0.245
same,glycan array binding signal (z-score),[8],0.087
same,glycan array binding signal (z-score),[9],-0.274
same,glycan array binding signal (z-score),[10],-0.129
same,glycan array binding signal (z-score),Gal(b1-4)GlcNAc,-0.225
same,glycan array binding signal (z-score),[11],-0.192
same,glycan array binding signal (z-score),[12],0.311
same,glycan array binding signal (z-score),[13],-0.211
same,glycan array binding signal (z-score),[14],-0.196
same,glycan array binding signal (z-score),[15],-0.24
same,glycan array binding signal (z-score),[16],-0.228
same,glycan array binding signal (z-score),[17],-0.208
same,glycan array binding signal (z-score),[18],-0.214
same,glycan array binding signal (z-score),[19],-0.201
same,glycan array binding signal (z-score),[20],-0.108
same,glycan array binding signal (z-score),[21],-0.317
same,glycan array binding signal (z-score),[22],-0.264
same,glycan array binding signal (z-score),[23],-0.088
same,glycan array binding signal (z-score),[24],4.9
same,glycan array binding signal (z-score),[25],3.94
same,glycan array binding signal (z-score),[26],7.48
same,glycan array binding signal (z-score),[27],3.33
same,glycan array binding signal (z-score),[28],7.39
same,glycan array binding signal (z-score),[29],4.46
